Experimental data: PubChem BioAssay (NCI)
About 79,000 compounds went through this panel and 15% of them were active in at least one assay; those are over-represented in the sample as a whole. Activity calls are given as the source filed them. Cut-off read from the data, not from the text of the source: active = growth inhibition above about 70%; inactive = the rest.

Experiments:
[1] = NCI Yeast Anticancer Drug Screen. Data for the rad50 strain (AID 155);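 note: 0% = growth of vehicle-only cultures of the same strain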; settings: S. cerevisiae rad50 strain growth inhibition; at 50.0 µM; active compounds read high
Procedure, shortened: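 Cells are treated with compound, grown, and their growth is then scored against vehicle-only cultures of the same repair-deficient yeast strain.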

[2] = NCI Yeast Anticancer Drug Screen. Data for the mec2-1 strain (AID 157); settings: S. cerevisiae mec2-1 strain, at 50.0 µM, active compounds read high
Procedure, shortened: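 Compounds were applied to mec2-1 yeast cells. Their growth was then compared with that of vehicle-treated cultures to give growth inhibition.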

[3] = NCI Yeast Anticancer Drug Screen. Data for the sgs1 mgt1 strain (AID 161);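 note: 0% = growth of cultures given vehicle only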; settings: S. cerevisiae sgs1 mgt1 strain, at 50.0 µM, active compounds read high
Procedure, shortened: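 Growth of a repair-deficient yeast mutant was monitored after compound treatment and expressed as inhibition relative to vehicle-treated cultures.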

[4] = NCI Yeast Anticancer Drug Screen. Data for the cln2 rad14 strain (AID 165);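 note: 0% = growth equal to vehicle treated cultures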; settings: S. cerevisiae cln2 rad14 strain, at 50.0 µM, active compounds read high
Procedure, shortened: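 Strain: cln2 rad14 yeast, altered in cell cycle control and DNA damage repair. Read-out: growth inhibition vs vehicle.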

[5] = NCI Yeast Anticancer Drug Screen. Data for the bub3 strain (AID 167); settings: S. cerevisiae bub3 mutant strain, at 50.0 µM, active compounds read high
Procedure, shortened: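 Part of a panel of yeast mutants defective in DNA damage repair or cell cycle regulation. Each strain is grown with compound, and inhibition is calculated relative to solvent-treated cultures.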

[6] = NCI Yeast Anticancer Drug Screen. Data for the mlh1 rad18 strain (AID 175); settings: S. cerevisiae mlh1 rad18 strain growth inhibition; at 50.0 µM; active compounds read high
Procedure, shortened: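 A repair-deficient yeast strain is exposed to test compound, and growth is scored relative to vehicle-treated controls.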

Measured: growth inhibition

NC(=O)CC1CCCCC1
inactive: [1] 8.3% | [2] -9% | [3] -7.05% | [4] 7.35% | [5] 17.2% | [6] -8.55%

NC(Cc1cccnn1)C(=O)O (stereo unspecified)
inactive: [1] -29.2% | [2] -22.8% | [3] -29.2% | [4] -58.9% | [5] -25.4% | [6] -5.25%

COc1ccc(-c2oc3cc(OC)c(OC)c(O)c3c(=O)c2OC)cc1
inactive: [1] 7.45% | [2] 0.25% | [3] 3.05% | [4] 9.05% | [5] 13.8% | [6] -56.5%

Cc1cc(S(=O)(=O)Nc2n[nH]c(N)n2)c(SCC(=O)O)cc1Cl
inactive: [1] -2.5% | [2] -0.3% | [3] -27.6% | [4] 8.55% | [5] 1.85% | [6] 18.9%

COc1ccc([N+](=O)[O-])cc1N=NN(C)C
inactive: [1] -1.9% | [2] -11.7% | [3] -10.8% | [4] -6.3% | [5] -5.8% | [6] -8.45%

CC[n+]1[b-](C(C)(C)C)n(/N=C/C(C)(C)C)[b-](C(C)(C)C)[n+]1CC
inactive: [1] 0.7% | [2] -13.2% | [3] -19.9% | [4] 20.4% | [5] -11.2% | [6] 4.95%

CC(C)CNc1ncnc2c1cnn2C
inactive: [1] -1.65% | [2] 2.9% | [3] -1.65% | [4] -3.15% | [5] 9.8% | [6] -8.45%

CCC1CCC2c3c([nH]c4ccccc34)C3C(=O)N(c4ccc(OC)cc4)C(=O)C3C2C1 (stereo unspecified)
inactive: [1] -13.1% | [2] -10.6% | [3] 3.5% | [4] 6.65% | [5] 2.05% | [6] 24.4%

CCCCCC(Oc1ccc(Cl)cc1)C(=O)OCC (stereo unspecified)
inactive: [1] 22.8% | [2] 9.1% | [3] 14.9% | [4] 1.45% | [5] 15% | [6] 17.2%

COC(=O)C12C=CC(C1)n1c(=O)n(-c3ccccc3)c(=O)n12 (stereo unspecified)
inactive: [1] -8.55% | [2] 7.25% | [3] 0.5% | [4] -0.2% | [5] 4.4% | [6] -2.9%

Cc1ccc(S(=O)(=O)/C=C\S(=O)(=O)c2ccc(C)cc2)cc1
inactive: [1] -7.35% | [2] -3.15% | [3] 5.15% | [4] -28.4% | [5] 3.15% | [6] 2.7%

C/C(N=NC(=S)N1CCCCC1)=C1\C=CC=CN1O
inactive: [1] 10.8% | [2] -6.8% | [3] 53.8% | [5] 43.2% | [6] 22.1%
active: [4] 97.8%

CC1(C)CC([NH-])(C(=O)O)CC(C)(C)N1O.CC1(C)CC([NH-])(C(=O)O)CC(C)(C)N1O.[Pt+2]
inactive: [1] -5.65% | [2] -8.75% | [3] -6.5% | [4] -45.6% | [5] -1.05% | [6] -23.8%

COc1ccc(Cc2cc(N=O)c(OC)cc2O)cc1
inactive: [1] -12.4% | [2] -7.3% | [3] 1.15% | [4] -21.5% | [5] -3.6% | [6] -10.7%

O=C1C(Cl)C(c2ccccc2O)N1n1cnc2ccccc2c1=O (stereo unspecified)
inactive: [1] -29.4% | [2] 8.9% | [3] -12.5% | [4] -9.5% | [5] -7.8% | [6] -16.2%

C=CCNC(=S)NCc1cccc2ccccc12
inactive: [1] -3.45% | [2] 36.3% | [3] 34.1% | [4] -28.1% | [5] 32.4% | [6] 21.1%

C1=C(c2ccccc2)c2ccccc2CC1
inactive: [1] -10.3% | [2] -7.25% | [3] -0.35% | [4] -3.45% | [5] 2.2% | [6] 3%

CCN(CC)CCCNc1cccc2nc(Cl)ccc12
inactive: [1] 12.1% | [2] 18.6% | [3] 37.2% | [4] 24.5% | [5] 2.65% | [6] 9.25%

Cc1ccc(-c2cn3c(nc4ccccc43)c(-c3ccccc3)n2)cc1
inactive: [1] -25.6% | [2] -26.9% | [3] -41.6% | [4] -53.4% | [5] -26.1% | [6] -45%

O=c1oc2ccccc2cc1-n1nnc2cc([N+](=O)[O-])ccc21
inactive: [1] 39% | [2] 24.1% | [3] 25.8% | [4] -25.6% | [5] 12.8% | [6] 26.8%

COc1ccc2c(c1)C(N)CC2=O (stereo unspecified)
inactive: [1] 14% | [2] 7.7% | [3] 0.75% | [4] 8.75% | [5] 1.75% | [6] -12.9%

COc1cc2cc3c4cc(OC)c(OC)cc4cc[n+]3cc2cc1OC
inactive: [1] -4.5% | [2] -54.5% | [3] -2.8% | [4] -12.3% | [5] -15.8% | [6] -68%

CCOC(=O)C(CCC#N)(CCC#N)C(C)=O
inactive: [1] -8.5% | [2] -1.65% | [3] -4.7% | [4] -64.8% | [5] 0.15% | [6] 15.1%

Cn1ncnc1CCc1ccccc1
inactive: [1] -10.3% | [2] -3.9% | [3] -40.5% | [4] -4.55% | [5] -14% | [6] -21.1%

Clc1ncnc2c1cnn2-c1ccccc1
inactive: [1] -4.05% | [2] -8.55% | [3] 1.05% | [4] -30.9% | [5] -2.55% | [6] -6.1%

C=C1CC[C@H]2C(C)=CC[C@@H]3[C@H](OC(=O)[C@H]3COC)[C@@H]12
inactive: [1] 3.6% | [2] -39% | [3] -11.5% | [4] 5.4% | [5] -18.6% | [6] -11.4%

Cc1ccc(S(=O)(=O)C(Sc2ccccc2)=S=NC(C)(C)C)cc1
active: [1] 89.8% | [2] 81.5% | [3] 89.3% | [5] 81.8% | [6] 91.8%
inactive: [4] 53.4%

CCOC(=O)C(=[N+]=[N-])C(=O)c1ccc(OS(C)(=O)=O)c(OS(C)(=O)=O)c1
inactive: [1] 7.8% | [2] -1.05% | [3] 13% | [4] 22.3% | [5] -0.2% | [6] 11.9%

NC(=O)N1CCc2ccccc2C1c1ccccc1 (stereo unspecified)
inactive: [1] -2.95% | [2] -12.7% | [3] -7.55% | [4] -14.4% | [5] 9.25% | [6] -21.4%

CCC(C)c1cc(CN(C)C)cc(C(C)CC)c1O (stereo unspecified)
inactive: [1] 13.1% | [2] 1.1% | [3] 16.4% | [4] 13.8% | [5] 3.2% | [6] 9.05%

COc1cc(C)c(C(=O)c2ccccc2NS(=O)(=O)c2ccc(C)cc2)cc1OC
inactive: [1] 7.6% | [2] -0.7% | [3] -1.5% | [4] 22.6% | [5] -2.95% | [6] 9.1%

CCCCc1c2c(nc3c1CCc1cc4c(nc1-3)-c1nc3c(c(CCCC)c1CC4)CCC/C3=C\c1ccccc1)/C(=C/c1ccccc1)CCC2
inactive: [1] 16.6% | [2] 3.2% | [3] -0.25% | [4] 5.4% | [5] 5.05% | [6] 2.8%

COc1cc2c(cc1OC)C1CCN3C(=O)CCC3[N+]1(C)CC2 (stereo unspecified)
inactive: [1] 46.6% | [2] -1.05% | [3] 28.9% | [4] -4.3% | [5] 3.2% | [6] 8.7%

Cc1cccc(-c2c3ccccc3cc3c2ccc2ccccc23)c1
inactive: [1] 11.9% | [2] -5.35% | [3] -3.55% | [4] -13.8% | [5] 8.7% | [6] -2.65%

Cc1ccc(OCC(O)CN2CCN(c3ccc(C)cc3)CC2)cc1 (stereo unspecified)
inactive: [1] 26.6% | [2] -10.4% | [3] 36% | [4] -35.7% | [5] 4.55% | [6] 0.05%

Cc1c(C(=O)CC(=O)C(=O)Nc2ccccc2C(F)(F)F)[n+](=O)c2ccccc2n1[O-]
inactive: [1] 5.4% | [2] 8.05% | [3] -9.4% | [4] 16.9% | [5] 3.55% | [6] -6.45%

CCCCCCCC/C=C\CCCCCCCC(=O)NCCN(CC)CC
active: [1] 98.7% | [2] 99.3% | [3] 99.3% | [4] 96.8% | [5] 98.7% | [6] 98.8%

Cc1ccc(S(=O)(=O)/C=C/c2ccccc2)cc1
inactive: [1] 8.15% | [2] 6.2% | [3] 1.8% | [4] -10.3% | [5] -2.45% | [6] -10.2%

C/C(C/C(C)=N/O)=N/O
inactive: [1] -8.6% | [2] -5.85% | [3] 2.8% | [4] 0.45% | [5] -2.55% | [6] 17.7%

O=C(O)CNCc1ccc2c(c1)OCCO2
inactive: [1] 6.7% | [2] 15.7% | [3] -10.4% | [4] -3.35% | [5] -3.5% | [6] -15.8%

Cc1cc(C)c(-c2cc(C(O)C3OC4OC(C)(C)OC4C3O)on2)c(C)c1 (stereo unspecified)
inactive: [1] 15.3% | [2] -0.9% | [3] -1.3% | [4] 9.25% | [5] 0.8% | [6] 0.3%
